PubChem BioAssay (NCATS)
Records with an inconclusive call do not appear. Entries that show only a call come without a potency. Values without a mark were called inactive. Active and inactive are the calls of the source. The call rests on the fitted dose curve; in most records, active means well fitted inhibition curve with a large enough effect; inconclusive means small, poorly fitted or top-dose-only effect; inactive means flat fitted curve, though single readings scatter.

target: Phospholipid hydroperoxide glutathione peroxidase GPX4 (Homo sapiens) (UniProt P36969); experiment: Primary qHTS Assay for Inhibitors of Recombinant Selenoprotein Glutathione Peroxidase 4 (GPX4) (AID 1845192); settings: recombinant GPX4, GR-coupled NADPH fluorescence, 15 min; series mostly up to 50 µM; further: nearly all actives have a fitted effect of over 65% in size
Text: Assay Provider: Elias S.J. Arner MD PhD.
Department of Medical Biochemistry and Biophysics
Karolinska Institutet, Solna, Stockholm, Sweden
Selenoprotein glutathione peroxidases (GPX), like the ubiquitously expressed GPX1 and the ferroptosis modulator GPX4, enact their antioxidant activities by reducing hydroperoxides using glutathione. […] GPX1 and GPX4 inhibitors have thus shown promise as anti-cancer agents. Existing inhibitors are often promiscuous, or modulate GPX activity only indirectly, so novel direct inhibitors identified through screening against GPX1 and GPX4 could be valuable. Here, we developed optimized glutathione reductase (GR)-coupled GPX assays for the biochemical high-throughput screen (HTS) of almost 12,000 compounds with known mechanisms of action. Initial hits were triaged using a GR counter-screen, assessed for isoform specificity using a separate GPX2 assay, and were assessed for general selenocysteine-targeting activity using a thioredoxin reductase (TXNRD1) assay. With this suite of assays, we identified novel GPX1/GPX2- and GPX4-specific inhibitors and can here present a validated pipeline for future discovery research for selenoprotein-targeting agents.
SEQUENCE No. (e.g., 1, 2, 3, etc.); […] (e.g., Cells, Incubation, Reagent, etc.); VALUE; DESCRIPTION.
1; Reagent 1; 3 uL; 333.33 nM GPx4 enzyme or no enzyme control in 1536-well, black, solid Greiner assay plate.
2; Compound; 25 nL; Kalypsis pin tool (Wako USA) equipped with a 1536-well pin head.
3; Incubation; 30 min; room temperature.
4; Reagent 2; 1 uL; 500 nM GR, 5 mM GSH, 2.5 mM NADPH solution
5; Reagent 3; 1 uL; 2.5 mM CHP in 50% EtOH.
6; Detection; Fluorescence; ViewLux microplate reader, excitation 340 nm and emission 450 nm.
7; Incubation; 15 min; room temperature.
8; Detection; Fluorescence; ViewLux microplate reader, excitation 340 nm and emission 450 nm.
NOTES (numbers refer to Sequence numbers above)
1. 3 µL of 333.33 nM GPX4 and 0.016% BSA in assay buffer (50 mM Tris-HCl, 2 mM EDTA (pH 7.5), 150 mM NaCl) was added to columns 3-48 of 1536-well plates using a BioRAPTR Flying Reagent Dispenser (Let's Go Robotics (LGR), Carlsbad, CA). A no-enzyme control (0.01% BSA in TES assay buffer) was added to columns 1-2.
2. 25 nL, library and DMSO controls were added to each well with a pin tool (Kalypsys).
3. The assay plates were incubated for 30 minutes at room temperature.
4. 1 µL of master mix (500 nM glutathione reductase (GR), 5 mM reduced glutathione (GSH), 2.5 mM NADPH in assay buffer) was added.
5. 1 µL of cumene hydroperoxide (CHP) ([2.5 mM] in 50% EtOH) was then added within 5 minutes to initiate the reaction. Final concentrations were: 200 nM GPX4, 1 mM GSH, 0.5 mM CHP, 0.5 mM NADPH, 100 nM GR, 0.01% BSA.
6. Initial fluorescence readout (t=0) at 340/450 nm was measured using a ViewLux multimodal detector (PerkinElmer, Waltham, MA).
8. Endpoint fluorescence readout (t=15) at 340/450 nm was measured 15 min after room temperature incubation.
Potency means the concentration at half of the fitted maximal effect.

Phospholipid hydroperoxide glutathione peroxidase GPX4 (Homo sapiens), sequence (P36969 whole entry, looked up): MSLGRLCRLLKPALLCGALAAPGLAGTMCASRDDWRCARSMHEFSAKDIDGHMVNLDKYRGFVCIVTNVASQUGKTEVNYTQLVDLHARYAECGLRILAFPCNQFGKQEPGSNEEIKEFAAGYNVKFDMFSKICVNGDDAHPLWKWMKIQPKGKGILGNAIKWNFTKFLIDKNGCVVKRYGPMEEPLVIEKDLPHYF

Row | Compound | Potency | activity change, negative = inhibition
1 | COC(=O)CCC(=O)CN | inactive | –
2 | COC1CC(=O)C23C(=O)NC(CC(C)C)C2C(C)C(C)=CC3/C=C(\C)CCC1O (stereo not given) | inactive | –
3 | CCC(C)C(=O)O[C@@H]1[C@@H](O)[C@@H](O[C@H]2O[C@H](CO)[C@@H](O)[C@H](O)[C@H]2O)O[C@H](CO)[C@H]1O (stereo not given in full) | inactive | –
4 | OC1COC(OCC2OC(OCCc3ccccc3)C(O)C(O)C2O)C(O)C1O (stereo not given) | inactive | –
5 | O=C(O)CCc1cccc(O[C@@H]2O[C@H](CO)[C@@H](O)[C@H](O)[C@H]2O)c1O | inactive | –
6 | C=C1CCC2C(C)(CO[C@@H]3O[C@H](CO)[C@@H](O)[C@H](O)[C@H]3O)C(O)CCC2(C)C1C(=O)CC1=CCOC1=O (stereo not given in full) | inactive | –
7 | COc1cc(C(O)C(CO)Oc2ccc(CCCO[C@@H]3O[C@@H](C)[C@H](O)[C@@H](O)[C@H]3O)cc2OC)ccc1O (stereo not given in full) | inactive | –
8 | CC(C)[C@@H](C)/C=C/[C@@H](C)[C@H]1CC[C@H]2C3=CC=C4C[C@@H](O)CC[C@]4(C)[C@H]3CC[C@]12C | inactive | –
9 | CC1C(=O)CC2C3C(O)CC(C(=O)O)C12CC3(C)C (stereo not given) | inactive | –
10 | C=C1C[C@@]23CC[C@@H]4[C@](C)(C(=O)O)CCC[C@@]4(C)C2=CC[C@H]1C3 | inactive | –
11 | CNc1nc(Nc2cnn([C@H]3CCN(C4COC4)C[C@@H]3F)c2Cl)ncc1C(F)(F)F | inactive | –
12 | CCS(=O)(=O)N1CCC([C@@H](C)n2c(C)c(C(=O)NCc3c(OC)cc(C)[nH]c3=O)c3ccccc32)CC1 | inactive | –
13 | OC[C@H]1O[C@@H](Oc2cc(O)cc(-c3cc4ccc(O)cc4o3)c2)[C@H](O)[C@@H](O)[C@@H]1O | 8.81 µM (active) | –
14 | O=C(C1CC1)N1CC[C@@H](Cc2n[nH]c(=O)n2-c2ccc(-c3ccc4occc4c3)cc2)C1 | inactive | –
15 | CCC(CCO[C@@H]1O[C@H](CO[C@H]2OC[C@](O)(CO)[C@H]2O)[C@@H](O)[C@H](O)[C@H]1O)C(C)(C)O (stereo not given in full) | inactive | –
16 | C[C@@H]1CC[C@]2(C(=O)O[C@@H]3O[C@H](CO)[C@@H](O)[C@H](O)[C@H]3O)CC[C@]3(C)C(=CCC4[C@@]5(C)C[C@@H](O)[C@H](O)C(C)(C)C5CC[C@]43C)C2[C@]1(C)O (stereo not given in full) | inactive | –
17 | C=CC(C)(C)C12CC3C(=O)NC(Cc4cnc[nH]4)C(=O)N3C1Nc1ccccc12 (stereo not given) | inactive | –
18 | CC(=O)OC[C@]1(O)[C@H]2[C@H](OC(=O)CC(C)C)OC=C(CO[C@@H]3O[C@H](CO)[C@@H](O)[C@H](O)[C@H]3O)[C@H]2C[C@@H]1O | inactive | –
19 | NC1CCC(N[C@@H]2C[C@H]2c2ccccc2)CC1 (stereo not given in full) | inactive | –
20 | CC(=O)OCC(=O)O[C@@H]1[C@H]2[C@@H](OC(=O)c3ccccc3)[C@@H](C)C[C@]2(O)[C@H](OC(C)=O)C2(C)[C@H]3CC(C)(C)C(=O)[C@@H]3CC1(OC(C)=O)[C@@H]2OC(C)=O (stereo not given in full) | inactive | –

Row | Compound | Potency | activity change, negative = inhibition
21 | C=C1C[C@]23C[C@H]1CC[C@H]2[C@]1(C)CCC[C@@]2(CO)C(=O)O[C@H]([C@H]21)[C@@H]3O | inactive | –
22 | COC(=O)CC1(O)C(=O)Nc2ccccc21 (stereo not given) | inactive | –
23 | CN[C@@H]1[C@@H](O)[C@@H](O[C@@H]2[C@@H](O)[C@H](O[C@H]3O[C@H](CN)[C@@H](O)[C@H](O)[C@H]3O)[C@@H](N)C[C@H]2NC(=O)[C@@H](O)CN)OC[C@]1(C)O | inactive | –
24 | CCOc1nc2cccc(C(=O)O)c2n1Cc1ccc(-c2ccccc2-c2noc(=O)[nH]2)cc1 | inactive | –
25 | O=C(NC[C@H](O)CN1CCc2ccccc2C1)c1cc(NC2COC2)ncn1 | inactive | –
26 | CN1C(=O)c2ccccc2-n2c(nc3ccccc3c2=O)/C1=C/c1ccccc1 | inactive | –
27 | CCCCCCCC(=O)O | inactive | –
28 | O=C(O[C@H]1[C@@H]2C=CO[C@@H](O[C@@H]3O[C@H](CO)[C@@H](O)[C@H](O)[C@H]3O)[C@@H]2[C@@]2(CO)O[C@@H]12)c1ccc(O)cc1 | inactive | –
29 | CC1=CC(=O)C[C@H]2[C@@H]1CC[C@@H](C)[C@]21CO[C@H](c2ccoc2)C1=O | inactive | –
30 | COC(=O)c1cc(CN2CCN(C(=N)N)CC2)cc(C(=O)N2CCN(C(=O)c3ccc(C(=N)N)cc3)CC2)c1 | inactive | –
31 | C[C@@H]1O[C@@H](O[C@H]2[C@H](O)[C@@H](O)[C@H](OC[C@H]3O[C@@H](OC(=O)[C@]45CCC(C)(C)C[C@H]4C4=CCC6[C@@]7(C)C[C@H](O)[C@H](O[C@@H]8O[C@H](CO)[C@@H](O)[C@H](O)[C@H]8O)[C@@](C)(C(=O)O)C7CC[C@@]6(C)[C@]4(C)CC5)[C@H](O[C@@H]4O[C@H](CO)[C@@H](O)[C@H](O)[C@H]4O)[C@@H](O)[C@@H]3O)O[C@@H]2CO)[C@H](O)[C@H](O)[C@H]1O (stereo not given in full) | – | 0.162% [at 9.73 µM]
32 | CCC(=O)O[C@]1(C(=O)CCl)[C@@H](C)C[C@H]2[C@@H]3C[C@H](F)C4=CC(=O)C=C[C@]4(C)[C@@]3(F)[C@@H](O)C[C@@]21C | inactive | –
33 | C/C(=C/CCC(CO)C1CCC2(C)C3CCC4C(C)(C)C(OC5OC(CO)C(O)C(O)C5O)CC(O)C45CC35CCC12C)COC1OC(CO)C(O)C(O)C1O (stereo not given) | inactive | –
34 | COc1ccc2c(c1)O[C@H](O[C@@H]1O[C@H](CO)[C@@H](O)[C@H](O)[C@H]1O)C(=O)N2 | inactive | –
35 | CCC(NC(=O)CC(NC(=O)C(CO)NC(=O)C(CC)NC(=O)c1ccc[nH]1)c1ccccc1)C(=O)O (stereo not given) | inactive | –
36 | C/C=C(\C)C(=O)O[C@H]1[C@H](O)[C@]2(COC(C)=O)[C@H](O)C[C@]3(C)C(=CCC4[C@@]5(C)CC[C@H](O[C@@H]6O[C@H](C(=O)O)[C@@H](O[C@@H]7O[C@H](CO)[C@@H](O)[C@H](O)[C@H]7O)[C@H](O)[C@H]6O[C@@H]6O[C@H](CO)[C@@H](O)[C@H](O)[C@H]6O)[C@](C)(CO)C5CC[C@]43C)[C@@H]2CC1(C)C (stereo not given in full) | inactive | –
37 | C[C@]12CC[C@@H]3c4ccc(O[C@@H]5O[C@H](C(=O)O)[C@@H](O)[C@H](O)[C@H]5O)cc4CC[C@H]3[C@@H]1CCC2=O | inactive | –
38 | COC(=O)C1=CO[C@@H](O[C@@H]2O[C@H](CO[C@@H]3O[C@H](COC(=O)/C=C/c4ccc(O)cc4)[C@@H](O)[C@H](O)[C@H]3O)[C@@H](O)[C@H](O)[C@H]2O)[C@@H]2C(CO)=CC[C@H]12 | inactive | –
39 | COc1cc(C2Oc3c(OC)cc(/C=C/C(=O)OC[C@H]4O[C@@H](OC(C)(C)C(=O)O)[C@H](O)[C@@H](O)[C@@H]4O)cc3C2CO)ccc1O (stereo not given in full) | inactive | –
40 | COc1cc(O[C@@H]2O[C@H](CO)[C@@H](O)[C@H](O)[C@H]2O)c(CCC(=O)OC[C@H]2O[C@@H](Oc3cc(OC)c(C4OC(=O)C(C)(O)C4O)cc3CCC(=O)O)[C@H](O)[C@@H](O)[C@@H]2O)cc1C1OC(=O)C(C)(O)C1O (stereo not given in full) | inactive | –
